# High-throughput results deposited in PubChem by National Center for Advancing Translational Sciences (NCATS).
# ALOX15 inhib: qHTS Assay for Inhibitors of 15-hLO (15-human lipoxygenase); Polyunsaturated fatty acid lipoxygenase ALOX15 (Homo sapiens), P16050; purified 15hLO-1, xylenol orange hydroperoxide absorbance; Potency, µM (titrated, usually from 57.1 µM), inactives show at the highest dose activity change, negative = inhibition, usual class: inhibitors; 74,000 tested, 1.4% active; note: potency is the fitted concentration of half-maximal effect; % is set by controls: 0 for no effect and ±100 for the full control effect; nearly all actives have a fitted effect of over 55% in size
# Target sequence (P16050 whole entry, looked up): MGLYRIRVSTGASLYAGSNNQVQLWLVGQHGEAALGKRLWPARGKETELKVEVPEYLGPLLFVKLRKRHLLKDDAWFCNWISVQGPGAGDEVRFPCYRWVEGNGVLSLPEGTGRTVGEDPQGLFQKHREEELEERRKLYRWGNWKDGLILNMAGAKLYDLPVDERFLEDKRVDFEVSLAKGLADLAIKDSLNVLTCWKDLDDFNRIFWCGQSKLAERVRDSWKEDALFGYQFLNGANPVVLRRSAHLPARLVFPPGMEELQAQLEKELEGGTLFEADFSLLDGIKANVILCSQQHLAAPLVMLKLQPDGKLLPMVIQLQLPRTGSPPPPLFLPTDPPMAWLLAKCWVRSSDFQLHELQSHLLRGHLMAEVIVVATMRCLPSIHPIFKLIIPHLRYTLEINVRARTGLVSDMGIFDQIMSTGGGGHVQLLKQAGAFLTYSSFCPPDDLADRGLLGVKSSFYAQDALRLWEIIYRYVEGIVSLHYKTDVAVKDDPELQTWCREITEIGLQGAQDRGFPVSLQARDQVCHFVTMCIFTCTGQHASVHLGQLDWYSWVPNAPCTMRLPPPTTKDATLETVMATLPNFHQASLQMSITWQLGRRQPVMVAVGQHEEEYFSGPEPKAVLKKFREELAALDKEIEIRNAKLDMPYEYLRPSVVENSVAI
#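 Quantitative HTS in 25 mM Hepes pH 7.5 containing 0.01% Triton X-100: human 15hLO-1 at 40 nM, arachidonic acid at 50 uM, 6 min turnover. Product quantified via ferrous oxidation/xylenol orange, 573:405 nm absorbance ratio.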
# Tau fil binding: qHTS Assay for Tau Filament Binding; Microtubule-associated protein tau (Homo sapiens), P10636; recombinant tau filaments, thioflavin S fluorescence, 15 h; filaments grown with octadecylsulfate alongside compound; Potency, µM (top dose mostly 57.1 µM), for inactives: at the top dose activity change, negative = inhibition; 71,000 tested, 2% active; AID 596, 2007;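 note: potency is the fitted concentration of half-maximal effect; % is set by controls: 0 for no effect and ±100 for the full control effect; actives lower thioflavin S fluorescence by blocking filaments or displacing dye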
#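 Tau 2 uM in ThS buffer dispensed; compound added; 60 uM ODS added (finals 1 uM tau, 30 uM ODS); 15 h 37 C; fluor ex450/em510.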
# BRCT PPI red: qHTS Assay for Inhibitors of BRCT-Phosphoprotein Interaction (Red Fluorophore); Breast cancer type 1 susceptibility protein (Homo sapiens), P38398; BRCT-phosphopeptide binding, red fluorescence polarization; Potency, µM (top dose mostly 76.9 µM), without a hit: at the highest dose activity change, negative = inhibition, hits mostly inhibitors; 75,000 tested, 0.03% active; AID 892, 2007; note: % is set by controls: 0 for no effect and ±100 for the full control effect
#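 Rhodamine-labelled pBACH1 10-mer (100 nM) bound to BRCT domain (100 nM) at pH 7.3; compounds incubated 12 min room temperature, polarization read. Free peptide defines full inhibition; unlabelled decapeptide titrated as control.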
# Pol III holo inh: qHTS Assay for Inhibitors of DNA Polymerase III Holoenzyme System. 71,000 tested, 0.25% active. reconstituted DNA polymerase III holoenzyme replication, biochemical. Potency, µM (top dose mostly 57.1 µM), for inactives: at the highest dose activity change, negative = inhibition; note: potency is the fitted concentration of half-maximal effect; % is set by controls: 0 for no effect and ±100 for the full control effect
#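 Reconstituted *E. coli* holoenzyme (0.35 nM Pol III, 1 nM beta, 154 nM SSB, 2 nM primase) was preincubated with compound for 15 min at RT. Synthesis on 1.4 nM ssM13Gori ran 35 min, then was stopped with PicoGreen/EDTA and read as dsDNA fluorescence.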
# BRCT inh green: qHTS Assay for Inhibitors of BRCT-Phosphoprotein Interaction (Green Fluorophore); Breast cancer type 1 susceptibility protein (Homo sapiens), P38398; BRCA1 BRCT-phosphopeptide binding, green fluorescence polarization; Potency, µM (doses to about 76.9 µM), for inactives: at the top dose activity change, negative = inhibition, most hits filed as inhibitors; 75,000 tested, 0.05% active;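 note: potency is the fitted concentration of half-maximal effect; plate controls were peptide without protein for full effect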
#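 Fluorescence polarization: His-tagged BRCT (~35 kDa BRCA1 C-terminus, 250 nM) bound to 100 nM fluorescein-labeled phosphorylated 10-aa BACH1 peptide, pH 7.3 phosphate buffer with DTT and Tween 20. Compounds incubated 12 min at room temperature; inhibition read as lowered polarization.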
# TsaE inh: qHTS Assay for Inhibitors of YjeE; Potency, µM; 71,000 tested, 0.05% active; tRNA threonylcarbamoyladenosine biosynthesis protein TsaE (Escherichia coli (strain …; purified YjeE enzyme, qHTS inhibition assay; AID 605, 2007
#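 Purified YjeE (10 uM) with BODIPY Texas Red-labeled ADP probe (2 uM); compounds pin-transferred, 15 min at room temperature. Binding inhibition read as decreased fluorescence polarization; ADP titration as control.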
# * hit, by the source's call; i = inactive; u = inconclusive; x = no result shown; [ ] = another dose, or the depositor's remark. In the library only some 3.3% were active in any assay of this set; here they are far more common. Calls come from the whole dose curve; as a rule, active = well fitted curve in the direction sought with a large enough effect; inconclusive = small, poorly fitted or top-dose-only effect, or another doubt; inactive = no such curve, though single readings can be large; an effect the other way counts as inactive or inconclusive.
SMILES,ALOX15 inhib,Tau fil binding,BRCT PPI red,Pol III holo inh,BRCT inh green,TsaE inh
C[C@@]12C(=O)OC(=O)[C@@]1(C)[C@@H]1CC[C@@H]2O1,-10%[25.6 µM],32µM*,0%,-4%,-2%,i
O=[N+]([O-])c1cccc(/C=N\Nc2ccc3ccccc3n2)c1O,47%[11.4 µM],3.2µM*,0%[15.4 µM],-7%[11.4 µM],0%[15.4 µM],i
CCC(=O)[C@@]1(O)C(=O)N2C(=C3C(=O)OCCC31)N(Cc1ccccc1)C(C)=C(C(=O)OC)C2c1ccccc1 (stereo partly specified),11%[11.4 µM],x,0%[15.4 µM],x,2%[15.4 µM],x
CC1=CCc2c(cc3oc(C)cc(=O)c3c2O)OC1,20µM*,x,1%,x,-1%[3.08 µM],x
Nc1nc2sc3c(c2cc1C(=O)N1CCOCC1)CCCC3,3.2µM*,-3%[11.4 µM],-3%,-4%[11.4 µM],-3%,i
COc1cc(C2CC(=O)N3CN(c4ccccc4C)CSC3=C2C#N)cc(OC)c1OC (stereo unspecified),4µM*,-3%,0%,-4%,3%,i
Cc1ccc(C(=O)Nc2ccc3c(c2)OCO3)o1,-8%,20µM*,0%,1%,-1%,i
FC(F)(F)c1cc(CN2CC[C@@]3(CCCNC3)C2)cc(C(F)(F)F)c1,-7%,5%,-2%,0%,-4%,i
O=C1CCCC2=C1C(c1ccco1)Nc1ccc3ccccc3c12 (stereo unspecified),u,13µM*,-5%,25µM*,-4%,i
O=C(NC1CCN(Cc2ccccc2)CC1)C1CCCN(S(=O)(=O)c2cccc3nonc23)C1 (stereo unspecified),-20%,16µM*,0%,7%,3%,i
c1ccc(-c2nn3c(Cn4cnc5ccccc54)nnc3s2)cc1,u,14%,-2%,-7%,6%,i
O=C1SC(c2ccccc2)=N/C1=C/c1ccco1,-19%,25µM*,-1%,1%,-1%,i
COc1ccc(-c2nnc3ccc(SCC(=O)N4CCN(c5ccccc5)CC4)nn23)cc1,u,-14%,1%,0%,1%,i
c1cncc(CNc2nc(-c3ccoc3)nc3ccccc23)c1,u,u,1%,-12%,2%,i
NCC(=O)N[C@H](CO)C(=O)O,9%[11.4 µM],-17%[11.4 µM],1%[15.4 µM],-1%[11.4 µM],1%[15.4 µM],i
Cc1ccc(-c2nc3cnccn3c2Nc2ccc3c(c2)OCCO3)o1,25µM*,-8%,-2%,2%,-4%,i
CC(=O)Nc1ccc(NC(C)=O)s1,20µM*,-10%,-1%,-6%,-4%,i
O=C(NCc1ccco1)c1ccc2nc3sc4c(c3c(=O)n2c1)CCCC4,32µM*,-10%,-1%,-10%,-1%,i
CN1CCN(c2ncc3nc(-c4ccc(Cl)cc4)c(=O)n(C)c3n2)CC1,-3%,3.2µM*,-1%,-12%,-3%,i
O=C(CSc1ccc2nnc(-c3ccccc3)n2n1)N1CCN(c2ccccc2)CC1,-11%,1.6µM*,1%,3%,-1%,i
O=C(O)CCC(=O)Nc1ccc2ccccc2c1,0%[11.4 µM],6%[11.4 µM],-2%[15.4 µM],-4%[11.4 µM],-1%[15.4 µM],i
Cc1nc(NCc2ccccc2)[nH]c(=O)c1CCC(C)C,-7%,16µM*,-2%,-15%,3%,i
C[N+](C)(N)CCC[N+](C)(C)N,12%[11.4 µM],-6%[11.4 µM],0%[15.4 µM],-4%[11.4 µM],0%[15.4 µM],i
CC(=O)OC[C@@H]1O[C@H](C/C=N\O[C@@H](C)c2cc(-c3c(C)cc(C)cc3C)no2)C=C[C@@H]1OC(C)=O,1%[11.4 µM],x,1%[15.4 µM],x,2%[15.4 µM],x
